Measured values as given in PubChem BioAssay AID588856 (National Center for Advancing Translational Sciences (NCATS), 2011).
“And” between values parts separate entries of the source, which are not always exact repeats. Equal values may be shown once. Out of some 410,000 compounds screened, about 3,100 (0.76%) were called active. A call without a number means that no potency is given here. Calls come from the whole dose curve; as a rule, active = well fitted cell-killing curve with a large enough effect; inactive = no such curve, though single readings can be large or run the other way. Many of the other results were omitted from the sample, so actives are more common in it than they were. The source holds several records for some structures; these can differ, active in one and inactive in another.

assay: qHTS for Inhibitors of TGF-b: Cytotox Counterscreen; details: HepG2 CAGA-GFP viability, ATP luminescence, 18 h; series mostly up to 46.1 µM
Outline: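 CellTiter-Glo luminescence gave cytotoxicity after 18 hours at 37 degrees C. The cells were HepG2 CAGA-GFP in 1% FBS DMEM, stimulated with 500 pg/mL TGF-beta after compound addition. %Activity was normalised to no-cell wells (complete cell-killing) and DMSO (no toxicity), and curves were fitted and classified.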
Potency is the fitted concentration of half-maximal effect.

Structure (SMILES)	Potency
Cn1cc(C(=O)c2ccc(Cl)cc2Cl)cc1C(=O)NN	inactive
Cc1cccc(NC(=O)Cn2c(=O)n(CCC(C)C)c(=O)c3cccnc32)c1	inactive
Cc1onc(C(=O)Nc2ccc3c(c2)OCO3)c1[N+](=O)[O-]	inactive
CCOC(=O)c1c(C)[nH]c(C)c1S(=O)(=O)N(C)CC(=O)N1CCN(c2ccccc2)CC1	inactive
Cc1csc[n+]1CCC1CCCCC1	inactive
S=C(NCCCc1cnc[nH]1)NCCCN(Cc1ccc(Cl)c(Cl)c1)c1ccc(Br)cn1	10 µM (active)
O=c1cc(-c2ccccc2)n2c(SCc3ccccc3)nnc2[nH]1	inactive
CC(C)c1ccc(NC(=O)Cn2nnc(C(=O)NCCc3ccccc3)c2N)cc1	inactive
O=C(O)C1CC=CC2CCN(C3CCCCC3)C(=O)C21 (configuration not stated)	inactive
CCC(=O)c1ccc(N2CCN(C(=O)c3cc([N+](=O)[O-])ccc3F)CC2)c(F)c1	inactive
N#CCC(=O)N/N=C/c1cn(Cc2ccc3ccccc3c2)c2ccccc12	3.55 µM (active)
CC(=O)c1ccc[n+](C(C)CCC(C)[n+]2cccc(C(C)=O)c2)c1 (configuration not stated)	inactive
COc1cc(/C=C/c2ccc(/C=C/c3cc(OC)c(OC)c(OC)c3)cc2)cc(OC)c1OC	inactive
Cc1ccc(Cn2cnc3c(cnn3C(C)(C)C)c2=O)c(F)c1	inactive
Cc1oc(-c2ccccc2F)nc1CN1CCC(C(=O)NCCc2ccc(Cl)cc2)CC1	inactive
Cc1ccc(-c2nc(SCc3ccc(Br)cc3)n3[nH]c(=O)cc3n2)cc1	5.01 µM (active)
CC(C)c1ccc2c(c1)c(SC(C)(C)C)c(CC(C)(C)C(=O)O)n2Cc1ccc(Cl)cc1	10 µM (active)
Fc1ccc(-c2nc(Nc3cccc(Cl)c3)nc3c2COc2ccccc2-3)cc1	inactive
CCC1CCCCN1Cc1c(O)ccc2c(=O)c(Oc3ccccc3Cl)c(C(F)(F)F)oc12 (configuration not stated)	inactive

Structure (SMILES)	Potency
CN(N=O)c1ccc(C=C2c3ccccc3-c3ccccc32)cc1	inactive
COc1ccc(C(=O)Nc2ccc3nc(N4CCCCC4)cc(C)c3c2)cc1OC	inactive
COc1cc2nc(C#Cc3nc4cc(OC)c(OC)cc4[nH]3)[nH]c2cc1OC	inactive
CCN1/C(=C\c2ccc3ccccc3[n+]2CC)Sc2cc(C)ccc21	11.2 µM (active)
CCN1CCN(c2cc(C)c3cc(NC(=O)c4cc(Cl)ccc4OC)ccc3n2)CC1	11.2 µM (active)
C=CCNC(=S)N1CCN(CCN=Cc2c(C)[nH]n(-c3ccc([N+](=O)[O-])cc3)c2=O)CC1	inactive
CCOC(=O)c1c(C)[nH]c(C)c1C(=O)COC(=O)/C=C/c1cccc([N+](=O)[O-])c1	inactive
CC(=O)Nc1cccc(NC(=O)CSc2nccn2Cc2ccc3c(c2)OCO3)c1	inactive
Cc1nnc(N2CCC(C(=O)Nc3ccc(F)cc3)CC2)c2nn(-c3ccc(Cl)cc3)c(C)c12	11.2 µM (active)
O=C(NC(c1ccc(-c2ccccc2)cc1)c1cnccn1)C1CCN(CCOc2ccc(Cl)cc2Cl)CC1 (configuration not stated)	inactive
O=c1[nH]c2cc(Br)ccc2n2cccc12	inactive
CCCCn1nc(C(=O)Nc2cccc(C(=O)NC3CC3)c2)c2ccccc2c1=O	inactive
Cc1ccc(CCNC(=O)Cn2c(-c3cccs3)cc3cc(F)ccc32)cc1	inactive
CCc1nnc(NS(=O)(=O)c2ccc(NC(=S)NC(=O)/C=C/c3cccs3)cc2)s1	inactive
CNS(=O)(=O)c1ccc(NC(=O)Nc2ccc3c(c2)OCO3)cc1	inactive
O=C1/C(=C\c2ccc([N+](=O)[O-])cc2)CS(=O)(=O)C/C1=C/c1ccc([N+](=O)[O-])cc1	14.1 µM (active)
COc1ccc(Cn2ccc3nc(C)c(C(=O)Nc4ccc(C)c(F)c4)cc3c2=O)cc1	inactive
Cn1nnnc1SCc1cc(=O)[nH]c2ccccc12	inactive
CCOC(=O)C1CCCN(C(=O)c2ccc3c(c2)sc2nc(-c4ccc(CC)cc4)cn23)C1 (configuration not stated)	inactive

Structure (SMILES)	Potency
CCn1c(=O)c2cc(C(=O)NCCc3ccc(Cl)cc3)sc2c2ccccc21	inactive
Cc1cc2oc3ccc(NCCC4CCCN4C)cc3c(=O)c2cc1C (configuration not stated)	10 µM (active)
Cc1ccc(-c2cnc(C3CC3)o2)cc1S(=O)(=O)Nc1cccc(C)c1C	inactive
CCc1ccc(CNC(=O)C2CCN(c3nnc(C)c4c(C)n(-c5ccc(C)cc5)nc34)CC2)cc1	inactive
Oc1ccc(Cl)cc1C1C=C(c2ccc3c(c2)OCO3)NC(c2ccc(F)c(Br)c2)N1 (configuration not stated)	inactive
COc1ccc(C(CCN2CCOCC2)c2c(OC)cc(OC)c3c2OC(=O)CC3c2ccc(OC)cc2)cc1 (configuration not stated)	inactive
CC(C)c1ccc2oc(-c3cc(NC(=O)c4cccs4)ccc3Cl)nc2c1	inactive
CCCS(=O)(=O)Nc1cccc(-c2cn3ccsc3n2)c1	inactive
CCC(C)CN1CCC(CO)(Cc2ccccc2Cl)CC1 (configuration not stated)	inactive
COc1ccccc1-c1noc(-c2ccc(NCc3ccccc3)c([N+](=O)[O-])c2)n1	inactive
COc1ccc(C)cc1Nc1nc2ccccc2c2nnc(C)n12	inactive
CCCCOc1ccc(Cn2c(=O)oc3ccc(C)cc32)cc1OC	inactive
CC(C)OCCCn1c(SCC(=O)c2ccccc2)nc2c(sc3ccccc32)c1=O	inactive
CC1=C/C(=N\OS(=O)(=O)c2ccccc2)C=CC1=O	12.6 µM (active)
CCOc1ccc(CNC(=O)C2CCCN(c3nnc(C)c4c(C)n(-c5ccccc5)nc34)C2)cc1 (configuration not stated)	inactive and 12.6 µM (active)
CCCn1c(SCC(=O)c2ccc3c(c2)OCCO3)nnc1C(C)C	10 µM (active)
Cc1cccc2c1N(CCOc1ccccc1)C(=O)C2=O	inactive
O=C(NCC1CC1)C1(C(F)(F)F)C/C(=C\CCO)CCCO1 (configuration not stated)	inactive
Cc1cccc2sc(N(CCCN(C)C)C(=O)CCS(=O)(=O)c3ccccc3)nc12	7.08 µM (active)
